# Most compounds without a hit are left out; they make up all but 3.1% or so of the library.
# Nrf2 ARE act – Nrf2 pathway activation; 0.31% of 410,000 active; Potency, µM (highest dose often 46.1 µM), most hits filed as activators; AREc32 ARE-luciferase reporter (MCF7-derived line), luminescence, 24 h; AID 624171; also: nearly all actives have a fitted effect of over 65% in size
#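 Each well held 1000 AREc32 cells, which were incubated with compound for 24 hr at 37 deg C after overnight attachment, and ARE reporter activity was quantified by firefly luciferase luminescence.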
# IL2 activator – activates IL-2 in a cell-based reporter assay; AID 652025; IL-2 activation reporter assay, cell-based qHTS; stimulated with anti-CD3/CD4/CD28 beads; in transgenic mouse T cells; 0.065% of 360,000 active; activation, % (series mostly up to about 46 µM); in the data active = activation above about 50%; inconclusive = mostly about 30% to 49%
#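 Unstimulated transgenic mouse T cells preincubated 60 min with compound, then stimulated with anti-CD3/anti-CD4-coated beads plus anti-CD28 for 18 h at 37 degrees C. IL-2 response read as EGFP and DsRed fluorescence by plate cytometry.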
# ELG1 repair inh – ELG1-dependent DNA repair inhibition; HEK293T ELG1-luciferase reporter, luminescence, 16 h; DNA damage induced by 5-fluorouridine; Potency, µM (titrated, usually from 46.1 µM), hits mostly inhibitors; 2.3% of 330,000 active; also: nearly all actives have a fitted effect of over 55% in size
#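 Overnight (16 hr) co-exposure of 2,000 cells/well to 5-fluorouridine and compound at 37 °C preceded detection. Luciferase was quantified via ONE-Glo luminescence; loss of signal denotes inhibition.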
# BRCA1 expr act – increases BRCA1 expression. MCF7-BRCA1-FFLuc reporter, luminescence, 48 h; response scale: scaled: vehicle 0%, 10 µM genistein 100%. Potency, µM (series often up to 46.1 µM), usual class: activators. 1.1% of 380,000 active. AID 624202; also: nearly all actives have a fitted effect of over 80% in size
#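 Luminescence from a BRCA1-driven firefly luciferase in MCF7 cells was read after 48 h compound exposure at 37 C. Data normalized against DMSO and a 10microM genistein activation control, then curve-fitted across the titration.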
# Numbers stand for hits; 0 = inactive; ? = inconclusive; - = not tested or not shown; [ ] = remark or other dose. Unless noted, calls follow the shape of the dose curve; as a rule, active = well fitted curve in the direction sought with a large enough effect; inconclusive = small, poorly fitted or top-dose-only effect, or another doubt; inactive = no such curve, though single readings can be large; an effect the other way counts as inactive or inconclusive.
SMILES,Nrf2 ARE act,IL2 activator,ELG1 repair inh,BRCA1 expr act
Cc1csc(NC(=O)c2ccc(Cn3nc(C)c(Br)c3C)o2)n1,0,0,9.2µM,0
COc1ccccc1NC(=O)Cn1c(=O)n(-c2ccc(C)cc2)c(=O)c2c1cnn2C,0,-,-,-
COc1ccc(C(=O)OCCc2ccc(O)cc2)cc1,0,0,?,5.01µM
COc1ccc(NC(=O)N2CCc3c([nH]c4ccc(OC)cc34)C2c2ccc(OC)cc2)cc1 (stereo unspecified),0,-,-,-
COc1cccc2cc(-c3nc4ccccc4[nH]3)c(=O)oc12,?,0,?,3.2µM
Cc1cc2nc3ccc(=[N+](C)C)cc-3sc2cc1N,0,0,0.65µM,0
Cc1cc(Cl)c2oc(C(=O)N3CCOCC3)c(C)c2c1,0,0,-,?
COc1cccc(Cn2c(C3CC3)nc3ccc(NC(=O)c4ccco4)cc3c2=O)c1,-,-,23µM,-
Cc1ccc2nc3sc(C(=O)NCc4ccco4)c(N)c3cc2c1,0,167.5,?,?
CCOC(=O)N1CCN(CC(=O)Nc2nc3ccc(OC)cc3s2)CC1,0,0,14.6µM,0
Cc1ccc(C(=O)NCc2ccc3c(c2)CCO3)cc1C,0,0,?,0
Cc1n[nH]c(=O)n1-c1ccc(OCc2ccccc2)cc1,0,0,?,5.6µM
Cc1nn(-c2ccccc2)nc1C(=O)Nc1nnc(C(F)(F)F)s1,0,0,15µM,0
COc1ccc(-c2csc(NC(=O)COC(=O)C3=COCCO3)n2)cc1,0,0,?,5µM
COc1cccc2c1cc1c(=O)n(CC(=O)N3CCN(c4cccc(C)c4)C(C)C3)nc(C)n12 (stereo unspecified),0,-,-,-
Nc1ccc2c(c1)Cc1c(F)cccc1-2,10µM,0,-,?
COc1cccc(C(=O)CSc2nccn2C)c1,0[9.22 µM],0,?,0
CCCCCCCCN1C(=O)[C@H](CC(=O)N2CCOCC2)C[C@@]2(C(=O)OCC)CCCC=C12,0,0,-,0
CCOC(=O)N1CCC(NS(=O)(=O)c2ccc(NC(C)=O)c(Cl)c2)CC1,0,0,7.3µM,0
COc1ccc(CCNC(=O)c2ccc(CNc3nc(=S)[nH]c4ccccc34)cc2)cc1OC,0,0,15µM,0
Cc1sc(NC(=O)COc2ccccc2)c(C#N)c1-c1ccccc1,0,0,?,0
CCCCn1ccnc1C(=O)c1cc(S(=O)(=O)N2CCOCC2)ccc1C,0,0,6.5µM,0
COc1ccc(C(=O)NC(C(=O)NCC2CCCO2)C(C)C)cc1 (stereo unspecified),0,0,0,0
Cc1nn2c3c(cnc2c1-c1ccccc1)C(=O)CC(c1ccco1)C3 (stereo unspecified),1.3µM,0,?,0
Cc1cc(/C=C2/C(=N)N3C(=NC2=O)SN=C3S(C)(=O)=O)c(C)n1-c1ccc(F)cc1,0,0,?,7.9µM
SMILES,Nrf2 ARE act,IL2 activator,ELG1 repair inh,BRCA1 expr act
O=C(N[C@@H]1C/C=C\C[C@H](CC(=O)N(CCO)Cc2ccccc2)C(=O)NC[C@@H](c2ccccc2)OC1=O)OCC1c2ccccc2-c2ccccc21,0,0,?,0
Fc1ccc(Cc2nnc(-c3cccs3)o2)cc1,0,0,?,10µM
CCn1c(SCC(=O)Nc2cccc(C)c2)nc2nc3c(cc2c1=O)COC(C)(C)C3,0,0,18µM,0
O=c1[nH]cnc2sc(-c3ccccc3)cc12,0,0,?,13µM
O=S(=O)(c1ccc2ccccc2c1)N1CCN(c2nc(-c3ccccc3)nc3ccccc23)CC1,-,-,-,0
O=C(OCCN1C(=O)c2cccc3c(N4CCOCC4)ccc(c23)C1=O)c1ccccc1Cl,0,0,12µM,0
Fc1ccc(-c2cnn3c(-c4ccncc4)ccnc23)cc1,0,0,?,?
O=c1oc2cc(O)ccc2cc1-c1nc2ccccc2o1,0,0,-,0
O=C(CSc1nnc(-c2c[nH]c3ccccc23)o1)N(Cc1ccccc1)c1ccc(F)cc1,0,0,21µM,0
COc1ccc(S(=O)(=O)c2c(O)c3ccc(C(=O)NCc4ccccc4)cc3[nH]c2=O)cc1,0,-,-,-
CCCCC(=O)NC(c1ccccc1OC)c1ccc2cccnc2c1O (stereo unspecified),0,0,?,0
Nc1ccc(C(=O)OCc2nc3ccccc3s2)cc1,0,0,?,0
CCOC(=O)c1cnn2c(C(F)(F)F)cc(-c3ccc(Br)cc3)nc12,0,-,-,-
O=C(Nc1nnc([C@@H]2C[C@H](O)[C@@H](CO)O2)s1)Nc1ccccc1F,0,0,-,6.3µM
CCN(c1ccccc1)S(=O)(=O)c1cccc(C(=O)NCc2ccncc2)c1,0,0,0,0
OC(c1ccc(F)cc1)c1nc(-c2cccc(F)c2)cs1 (stereo unspecified),0,0,-,0
CCOc1cc(/C=N/NC(=O)c2ccncc2)cc(Cl)c1OS(C)(=O)=O,0,0,15µM,0
CCOC(=O)C1CCCN(C(=O)C2CCN(S(=O)(=O)c3c(C)noc3/C=C/c3ccc(C)cc3)CC2)C1 (stereo unspecified),0,-,-,0
COc1ccc2c(c1)CC/C(=C\Nc1ccc3c(c1)OCO3)C2=O,0,0,?,3.16µM
N#C/C(=C\c1ccc(O)cc1)c1nc2ccccc2o1,0,57,?,?
CCOC(=O)c1noc2ncnc(Nc3cc(Cl)c(OC)cc3OC)c12,0,-,-,0
CNC(=O)NC(=O)CSc1nnc(-c2ccco2)n1Cc1ccccc1,0,0,0,0
CN1OC[C@@H]2CN[C@H](c3ccc(-c4cccc(F)c4)cc3)C[C@@H]21,0,0,-,11µM
COc1ncc(-c2ccc(N3C(c4ccsc4)=Cc4ccc(F)cc4C3CC(C)=O)cc2)cn1 (stereo unspecified),0,0,-,0
CCCCn1ccnc1C(=O)c1cccc(S(=O)(=O)N2CC(C)CC(C)C2)c1 (stereo unspecified),0,0,21µM,0
SMILES,Nrf2 ARE act,IL2 activator,ELG1 repair inh,BRCA1 expr act
COc1cc(/C=C(\C#N)c2nc3ccccc3o2)ccc1O,?,0,?,0
CCN(CC)Cc1cc(Nc2c3ccccc3nc3c4ccccc4n(C)c23)cc(CN(CC)CC)c1O,?,0,-,0
CSc1ccccc1-c1nc(-c2ccncc2)no1,0,0,?,3.16µM
c1ccc(CSc2ncnc3c2oc2ccccc23)cc1,0,0,-,0
CSc1ccc(-c2cc(=O)c3ccccc3o2)cc1,2.8µM,0,?,0
CN(c1nc(-c2ccc(Br)cc2)cs1)C1CCS(=O)(=O)C1 (stereo unspecified),0,0,0,11µM

# Assay outcomes as filed in PubChem BioAssay.
